ChEMBL document CHEMBL4513216, “Probing the Open Global Health Chemical Diversity Library for Multistage-Active Starting Points for Next-Generation Antimalarials” (ACS Infect Dis, 2020)
About 2,100 (3.2%) of roughly 65,000 compounds showed an effect of 50% or more. The median lay at about -52%. The sample as a whole holds a higher share of strong results than the screen did.

These compounds were tested on Plasmodium falciparum (assay: Screen against P. falciparum Asexual Blood Stage (ABS), at 5uM). Details: tested at 5 uM.
Assay type: functional, Dd2

Structure (SMILES)	INHIBITION [%]
Cc1nn(C)c2nc(-c3ccccn3)nc(NCCC3CCCN3C)c12 (stereo not given)	-35.5
Cc1cc(-c2cnc(N3CCC(C(N)=O)CC3)nc2C(C)C)on1	-7.12
CC(Cn1cccn1)NCc1cnc(N2CCCC2)nc1 (stereo not given)	-141
Cc1ccccc1NC(=O)CCNC(=O)c1ccoc1	-37.5
Cc1cc(C)n(CC(C)NC(=O)NCc2c(C)cc(C)[nH]c2=O)n1 (stereo not given)	-51.8
CCCC(=O)N1CC[C@@H]2[C@H](CC1)N(Cc1cccc(C)n1)CCS2(=O)=O	-82
CCn1ncc2c1CCCC2NCc1cccc2c1OCCO2 (stereo not given)	-36
O=C(c1cccc(F)c1Cl)N(CCO)CC1CC1	9.7
C/C=C(\C)CN1C[C@H](NC(=O)CCOC)[C@@H](c2ccc(C)o2)C1	-33.1
CC1=N[C@@]2(CC[C@@H]3CN(Cc4ccccc4F)C[C@@H]32)C(=O)N1CC1CC1	67.6
CN1CCc2c1nc1c(c2N)CCC1	-64.6
c1csc(CCNc2nc(-c3ccncc3)nc3c2CCNCC3)c1	53.5
COCC1Cn2nnc(-c3cnn(C)c3)c2CN1Cc1ccc(C)s1 (stereo not given)	-9.62
COCC1CC2(CCN(Cc3ccc(C)o3)CC2)CN1C(C)C (stereo not given)	34.5
CN(CCc1ccccc1)c1cnn(C)c(=O)c1Br	-12.3
COc1cc(CN2CCCC(Nc3cccc(F)c3)C2)cc(OC)c1O (stereo not given)	36.9
COCCN(C)C[C@H]1C[C@H](CO)CN(C(=O)c2ccc(=O)n(C)c2)C1	-100
COc1ccc(NC(=O)Cn2nc(C)c(C)cc2=O)cc1	25.5
Cc1ccc(CN2CCn3c(CNS(C)(=O)=O)nnc3C2)s1	-30.1
CCN(Cc1nc(COC)no1)Cc1cc2ccc(F)cc2[nH]c1=O	62.2
COC(=O)c1cc(OCC2CCC2)cc(C(=O)N[C@@H](C)CO)c1	-90
Cc1noc(CN(C)CC2CCN(CCO)CC2)n1	-64
COc1ccc(CN2C[C@@H]3CN(CCO)C[C@@H]3C2=O)cc1	50.3
CCc1c(C)nc2cc(C3CCN(CCc4ccccc4)C3)nn2c1O (stereo not given)	-23
c1ccc2sc(N3CCC4(CCCN4Cc4ncc[nH]4)CC3)nc2c1	20.4
FC(F)(F)c1cccc(C2(CNCc3ccncc3)CCOCC2)c1	51
Clc1ccc(CN(CCN2CCOCC2)Cc2cccnc2)cc1Cl	53.8
Fc1cccc(C2CCCN2Cc2nnnn2C2CC2)c1 (stereo not given)	-26.9
Cc1nc(C)c(C(=O)N2C[C@@H](C(=O)O)[C@H](C3CC3)C2)s1	-75.7
Cc1ccc(C(C)NC(=O)CSCC(N)=O)cc1 (stereo not given)	-54.8
